The record followed here is PubChem BioAssay (NCATS).

Results filed as inconclusive are left out. A number with no mark means an inactive call. Active and inactive are the calls of the source. Calls follow the shape of the dose curve; as a rule, active = well fitted inhibition curve with a large enough effect; inconclusive = small, poorly fitted or top-dose-only effect; inactive = no such curve, though single readings can be large or run the other way.
% is scaled to controls: 0 for no effect and ±100 for the full control effect; potency is read from the fitted curve at half-maximal effect.

Chain of Tumor susceptibility gene 101 protein (Homo sapiens) (Q99816 whole entry, looked up, the tested form may be a part): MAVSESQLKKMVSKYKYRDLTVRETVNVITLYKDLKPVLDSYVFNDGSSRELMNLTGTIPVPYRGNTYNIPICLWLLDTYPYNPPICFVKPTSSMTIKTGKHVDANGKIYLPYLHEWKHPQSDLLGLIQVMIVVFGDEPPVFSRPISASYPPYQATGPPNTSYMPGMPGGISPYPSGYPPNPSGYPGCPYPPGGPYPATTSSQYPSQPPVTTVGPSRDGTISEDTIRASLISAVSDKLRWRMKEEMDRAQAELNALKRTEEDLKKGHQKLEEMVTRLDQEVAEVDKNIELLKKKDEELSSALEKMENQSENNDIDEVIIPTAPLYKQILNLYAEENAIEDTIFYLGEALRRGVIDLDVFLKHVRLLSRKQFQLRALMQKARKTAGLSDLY

The target in the test is Tumor susceptibility gene 101 protein (Homo sapiens) (UniProt Q99816). Briefly: qHTS Assay for Iinhibitors of HIV-1 Budding by Blocking the Interaction of PTAP/TSG101: Hit Validation (AID 651600). Also: nearly all actives have a fitted effect of over 70% in size. Particulars: PTAP peptide/TSG101 UEV interaction, biochemical assay; series mostly up to 57.5 µM; activity change, negative = inhibition: at the top concentration. The procedure, abridged:
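Fluorescence polarization binding assay: Tsg101 binding domain (10 uM) mixed with compounds and FITC-labeled PTAP peptide (50 nM) in HEPES pH 7.5, 0.15 M NaCl, 0.01% Tween 20, EDTA, TCEP; 20 min at r.t.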
(In general: qHTS replaces the single test concentration by a dilution series.)
Consider `Cc1ccc2nc(-c3ccco3)c(Nc3ccccc3)n2c1`, for which the “activity change, negative = inhibition” value is 6.19%.
On to `Cc1c(C(=O)Nc2cccc(C(F)(F)F)c2)sc2nc3n(c(=O)c12)CCCC3`, for which the “activity change, negative = inhibition” value is 6.36%.
Turning to `CCN(C(=O)c1sc2nc3n(c(=O)c2c1C)CCCC3)c1ccccc1F`, the “activity change, negative = inhibition” value was 1.87%.
On the same count and under the same terms, the same measure for `Cc1nc2nc(-c3cccs3)cn2nc1C`: -19%; for `CCCCCOc1ccc(/C=c2\sc3nc(=O)c(-c4ccccc4)nn3c2=O)cc1OC`: -11.2%.
For `COc1ccc(OC)c2cc3ccccc3cc12`, the Potency was 32.6 µM (active).
For `O=c1oc2c3c4c(cc2c2c1CCC2)OCCN4CCC3`, the “activity change, negative = inhibition” value is 14.3%.
`C/C(=N/NC(=O)c1ccncc1)c1cc2ccc(O)cc2oc1=O`: the Potency was 14.6 µM (active).
For the compound `Cc1cc(=O)c2c([nH]1)c(C)cc1[nH]c(C)c(C)c12`, the “activity change, negative = inhibition” value was 13.6%.
As for `Nc1cnccc1C(=O)O`, the Potency was 20.6 µM (active).
On to `O=C1c2ccccc2S(=O)(=O)c2cc(N3CCN(C(=O)c4ccccc4)CC3)ccc21`, for which the “activity change, negative = inhibition” value was -20.7%.
Same read-out and setting: the same measure for `Cc1cccc(N=Nc2c(O)[nH]c3ccc(F)cc23)c1`: -2.45%; for `Cc1c(C(=O)NCc2ccccc2)sc2nc3n(c(=O)c12)CCCCC3`: -1.87%; for `Nc1c(C(=O)O)sc2nc(-c3ccccc3)cc(-c3ccc(Cl)cc3)c12`: 4.22%.
Turning to `COc1ccc2c(C=Nc3c(C)n(C)n(-c4ccccc4)c3=O)c(O)n(Cc3ccco3)c(=O)c2c1`, the Potency was 29.1 µM (active).
In the case of `CN(C)c1ccc(/C=C2\SC(=O)N(CC(O)Cn3c4ccccc4c4ccccc43)C2=O)cc1` (configuration not stated), the Potency is 16.3 µM (active).
In the case of `CC(=O)c1ccc(N2C(=O)C3C(C2=O)C(C(=O)c2ccc(Cl)cc2)N2CCCC32)cc1` (configuration not stated), the “activity change, negative = inhibition” value was -21.7%.
